Laboratory results: PubChem BioAssay (NCI)
Several values for one entry are separate records, joined by “and”; a condition that tells them apart may be missing. Identical values can stand only once. The panel holds about 83,000 compounds, 20% with a hit somewhere; the sample as a whole holds those more often.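 Method: cells in 96-well plates; compound added at one concentration; 48 h incubation; percent growth measured; values under 10 scored active.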 Unmarked numbers belong to inactive results. Activity calls are given as the source filed them.

Tests used:
Experiment in all cases: NCI-60 one-dose screen, 48 h (100 = growth as untreated, 0 = no growth, -100 = all killed)
Settings in all cases: 10 µM unless noted
[1] = system: NCI-H23 lung
[2] = system: NCI-H226 lung
[3] = system: NCI-H322M lung
[4] = system: HOP-62 NSCLC
[5] = system: NCI-H460 lung
[6] = system: HOP-92 NSCLC
[7] = system: NCI-H522 lung
[8] = system: A549/ATCC NSCLC
[9] = system: 786-0 renal
[10] = system: DU-145 prostate
[11] = system: K-562 leukemia
[12] = system: MALME-3M melanoma
[13] = system: MDA-MB-231 breast
[14] = system: RXF 393 renal
[15] = system: SF-268 CNS
[16] = system: SF-295 CNS
[17] = system: SF-539 CNS
[18] = system: UACC-257 melanoma
[19] = system: M14 melanoma
[20] = system: COLO 205 colon

Row | Compound | growth [1] | growth [2] | growth [3] | growth [4] | growth [5] | growth [6] | growth [7] | growth [8] | growth [9] | growth [10] | growth [11] | growth [12] | growth [13] | growth [14] | growth [15] | growth [16] | growth [17] | growth [18] | growth [19] | growth [20]
1 | O/N=C(/c1ccccc1)c1ccc2c3c(cccc13)CC2 | 97.3% and 95.1% | 100% | 106% and 102% | 93.1% and 94.1% | 87.6% and 96.7% | 49.4% and 64.9% | 88.3% and 89.6% | 73.8% and 94.4% | 88.4% and 92.1% | 107% and 105% | 42.4% and 34.2% | 87.6% and 91.9% | 82.7% and 82.1% | 81.9% and 64.7% | 105% and 94.6% | 82.1% and 83.3% | 111% and 90.5% | 83.2% and 87.2% | 95.3% and 90.9% | 
2 | Clc1ccc(/C=N\N2CCCCCC2)cc1 | 97.8% | 93.8% and 125% | 104% | 105% and 95.9% | 108% and 119% |  | 123% and 83.6% | 94.2% and 104% | 101% and 97.5% | 112% and 102% | 87.7% | 98% | 89.7% and 99.9% | 92% and 119% | 103% and 115% | 96.4% and 95.9% | 115% and 92% | 104% and 109% | 104% and 111% | 124% and 130%
3 | CCCCCC#CC1OC23CCCCC2C(C#N)(C(=N)O3)C1(C#N)C#N (stereo not drawn) | 101% | 97.4% | 98.3% | 98.8% | 99.8% | 90.4% | 77.5% | 75.6% | 91.4% | 102% | 84% | 98% | 95.8% | 105% | 102% | 98.5% | 100% | 78.6% | 93.7% | 
4 | O=C(/C=C/c1ccc(Cl)s1)c1ccc(Cl)s1 | 89.4% and 110% | 91.4% and 102% | 97.4% |  | 101% and 115% | 79.3% and 105% | 70.1% and 87.1% | 96.8% | 79.7% and 94.8% | 97.8% and 114% | 95% and 92.6% | 114% | 108% and 112% | 90.8% and 89.7% | 100% and 109% | 90.7% | 114% and 98.3% | 101% and 103% | 101% and 115% | 112% and 122%
5 | CN(C)CCCn1c2c(c3ccc(N4CCNCC4)cc3c1=O)C(=O)c1ccccc1-2 | -59.5% (active) | 14.2% | 13% | -34.7% (active) | -47.9% (active) | 18.4% | 5.51% (active) | -61.7% (active) | -95.3% (active) | -30.1% (active) | -28.5% (active) | 21% | -49.7% (active) | -78.8% (active) | -24.8% (active) | -5.76% (active) | 52.7% | 37.3% | 19.4% | 
6 | Nc1ccccc1SC(CC(=O)c1ccccc1)c1ccc([N+](=O)[O-])cc1 (stereo not drawn) | 93.2% and 84.7% |  | 107% and 83.8% | 106% and 102% | 103% and 105% | 71.4% | 96.9% and 76.4% | 93.9% and 82% | 106% and 93.3% | 110% and 88% | 68.8% and 13.2% | 112% and 74.5% | 84.1% and 85.2% | 102% and 91.2% | 98.7% and 82.1% | 90.2% and 85.2% | 107% and 105% | 107% and 86.7% | 108% and 85.8% | 
7 | O=C(O)C1C2CCC1C(O)C2 (stereo not drawn) | 99.1% and 99.6% | 94.5% | 115% and 97.6% | 87.9% and 112% | 112% and 111% | 108% and 97.6% | 87.6% and 98.6% | 102% and 100% | 98.2% and 96.5% | 100% and 108% | 107% and 92.7% | 109% and 86.3% | 103% and 113% | 111% and 116% | 97.7% and 101% | 108% and 121% | 94.9% and 101% | 100% and 103% | 98.8% and 95.4% | 
8 | Cc1ccc(S(=O)(=O)OC[C@@]2(C)CC[C@]3(C)CC[C@]4(C)C(=C3C2)C=C[C@@H]2[C@@]3(C)CCCNC(C)(C)[C@@H]3CC[C@]24C)cc1 | 59.2% | 66.8% | 26.9% | 53.7% | -65.4% (active) | 28.6% | -47.1% (active) | -38.2% (active) | -90.7% (active) | -1.23% (active) | -28.1% (active) | 15.1% | -43.7% (active) | -7.17% (active) | 74.7% | 102% | 1.1% (active) | 61.9% | -64.9% (active) | 
9 | Nc1nc(Nc2ccc(F)cc2)nn1C(=O)c1cc(Cl)ccc1Cl | 71.9% | 80.9% | 66.4% | 85.4% | 69.4% | 75.1% | 87.8% | 75.2% | 72.9% | 78.8% | 97.4% | 108% | 88.2% | 21.8% | 74.9% | 94.3% | 72.8% | 106% | 86.8% | 
10 | COC1=CC(=O)C(OC)=C(O)C1=O | 99.1% | 102% | 93.8% | 97.9% | 106% | 106% | 96.5% | 105% | 95.7% | 109% | 103% | 97.7% | 100% | 104% | 107% | 102% | 92.4% | 97.4% | 97.2% | 
11 | COc1ccc(CN2CCc3c(Cl)nc(N)nc3C2=O)c(OC)c1 | -62.1% [100 µM] (active) | 5.05% [100 µM] (active) | 14.9% [100 µM] | 40% [100 µM] | 1.6% [100 µM] (active) | -15.2% [100 µM] (active) | 15.7% [100 µM] | 35.4% [100 µM] | 19.6% [100 µM] | 20.8% [100 µM] | 14.8% [100 µM] | 27.8% [100 µM] | 6.36% [100 µM] (active) | -20.2% [100 µM] (active) | -22.4% [100 µM] (active) | 41.6% [100 µM] | -25.3% [100 µM] (active) | 25.5% [100 µM] | -70.8% [100 µM] (active) | 
